Experimental data published in PubChem BioAssay (NCI).
About 83,000 compounds went through this panel and 20% of them were active in at least one assay; those are over-represented in the sample as a whole.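 Method: cells in 96-well plates; compound added at one concentration; 48 h incubation; percent growth measured; values under 10 scored active.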 A number with no mark means an inactive call. Activity calls are given as the source filed them.

The compounds below were run on TK-10 renal (assay: NCI-60 one-dose screen, 48 h (100 = growth as untreated, 0 = no growth, -100 = all killed)). Details: 10 µM unless noted.
Procedure: Growth inhibition of the TK-10 human tumor cell line is measured as a screen for anti-cancer activity. Cells are grown in 96 well plates and exposed to the test compound for 48 hours. Compounds are tested at a single concentration, which is 10^-5 M for most compounds. The reported endpoint is percent growth (GI% or GIPRCNT), where numbers from 0 - 100% represent growth inhibition, and numbers from -100% - 0 represent cell death. For example, a value of 40 represents 60% growth inhibition. A value of 0 means no net growth occurred over the course of the experiment. A value of -40 indicates 40% of cells at the beginning of the experiment died by the end of the experiment. A value of -100 means all cells are dead at the end of the experiment.
NCI-60 Human Tumor Cell Lines Screen was performed using the standard one-dose NCI protocol, which is described in more detail at https://dtp.cancer.gov/discovery_development/nci-60/default.htm.
Compounds with GIPRCNT values below 10 were considered active. Activity score was based on GIPRCNT using the following formula: […]
Score is 0 for GIPRCNT values of 100 or above, 50 for GIPRCNT values of 0, and 100 for GIPRCNT values of -100.

Row | Structure (SMILES) | growth
1 | COc1ccc(/C=N/c2cc(C(C)(C)C)nn2-c2ccccc2)cc1 | 117%
2 | CC(=O)/C(=C\c1c(-c2ccccc2)[nH]c2ccccc12)S(=O)(=O)c1ccccc1 | 10.2%
3 | c1cc(C2CCCCC2)ccc1OCCCCCCN1CCNCC1 | 57%
4 | COC1=CC(c2ccc[nH]2)=N/C1=C\c1[nH]c(C)c(C(=O)CCCCC(=O)NC(C)(C)C)c1C | -18.2% (active)
5 | CC(O)CN(CCO)CCN(CCO)CC(C)O (stereo not given) | 103%
6 | COc1cc(/C=C/C(=O)/C=C(/C=C/c2ccc(OC(C)=O)c(OC)c2)OB(F)F)ccc1OC(C)=O | 80.7%
7 | Cn1cnc2nc[nH]c2c1=S | 88.4%
8 | Cc1ccc(C(=O)NN)cc1 | 110%
9 | CCOC(=O)C1C(=O)C(=O)N(C(C)C)C1C(=O)OCC (stereo not given) | 99.1%
10 | COc1cc(CNC(=O)CCCC/C=C/C(C)C)ccc1OCc1nnc(Nc2ccccc2F)o1 | 97.7%
11 | O=S(=O)(Cc1cccc2c(CS(=O)(=O)c3ccc(Cl)cc3)cccc12)c1ccc(Cl)cc1 | 113%
12 | CC(C)(C)c1ccc(OCCOC(=O)CBr)cc1 | 109%
13 | COc1ccc(CN2C(=O)/C(=C\C(=O)c3ccc(OCCN4CCCC4)cc3)c3ccccc32)cc1 | 109%
14 | CCC(CCCN1C(=O)c2ccccc2C1=O)Nc1cc(OC)cc2cccnc12 (stereo not given) | 136%
15 | Nc1nc2c(c3ncncc13)C(c1cccc(C(F)(F)F)c1)Cc1ncncc1-2 (stereo not given) | 50.6%
16 | O=C(Nc1ccccc1)Nc1ccc(Nc2ncnc3sc4c(c23)CCCC4)cc1 | 124%
17 | CN1NC(c2ccccc2)NN(C)C1=O | 114%
18 | C=C(C)[C@@H]1CC[C@]2(COC(=O)c3ccccc3C(=O)O)CC[C@]3(C)[C@H](CC[C@@H]4[C@@]5(C)CCCNC(C)(C)[C@@H]5CC[C@]43C)[C@@H]12 | 65.6%
19 | O=Nc1c(-c2c(O)[nH]c3cc(Br)ccc23)[nH]c2ccccc12 | -10.5% (active)
20 | CCc1ccc(C(=Nc2ccc(N(C)C(=O)CN3CCN(C)CC3)cc2)c2c(O)[nH]c3ccc(C(=O)OC)cc23)cc1 | -64.7% (active)

Row | Structure (SMILES) | growth
21 | COc1cc([C@@H]2c3cc4c(cc3[C@H](O)[C@H]3COC[C@@H]23)OCO4)cc(OC)c1OC | 94.4%
22 | C=CCN(C)C | 119%
23 | Brc1c(-c2ccncc2)nc2n1CCS2 | 97.5%
24 | CCC(C)C1NC(=O)C(CC(C)C)NC(=O)C(C)NC(=O)C(C(C)C)NC(=O)C(CCCCN)NC(=O)C(CC(C)C)NC(=O)C(C(C)C)NC(=O)[C@H](C)NC(=O)C(C(C)CC)NC(=O)C(CCCN=C(N)N)NC(=O)C(CCCCN)NC(=O)C(CCCN=C(N)N)NC(=O)C(CCCCN)NC(=O)C([C@H](C)CC)NC(=O)C(CCCCN)NC1=O (stereo not given in full) | 20.2%
25 | O=C1c2cc([N+](=O)[O-])ccc2-c2cc(Cl)c(NC(=O)C(F)(F)F)cc21 | 129%
26 | COC1=C(OC)C(=O)c2ccccc2C1=O | 115%
27 | O=C(O)c1ccc(-c2nn(-c3ccc(C(=O)O)cc3)cc2CNc2ccc(Br)cc2)cc1 | 98.4%
28 | CC1(C)CC(=O)C2=C(C1)Oc1nc(N)c(C#N)c(N)c1C2c1ccc(F)cc1 (stereo not given) | 72.8%
29 | CCCCCCC(=O)C(C)C | 101%
30 | CCOP1(=O)CC(C)=C(Cl)C(P(=O)(O)O)C1 (stereo not given) | 117%
31 | CC(=O)N1CCN(CCNC(=O)n2cc(-c3ccncc3)c(-c3ccc(O)c(Cl)c3)n2)CC1 | 87.2%
32 | CCCCCCCCCCCCCCCCNC(=O)Nc1ccc(C)c(NC(=O)NCCCCCCCCCCCCCCCC)c1 | 112%
33 | O=C1/C(=N\c2cc(=O)[nH]n2S(=O)(=O)c2ccccc2)Nc2ccccc21 | 123%
34 | O=CN/N=C/c1ccc(Cl)c([N+](=O)[O-])c1 | 8.5% (active)
35 | COc1ccc(CNCCCN2C(=O)c3ccc4c5c(ccc(c35)C2=O)C(=O)N(CCCNCc2ccc(OC)c(OC)c2OC)C4=O)c(OC)c1OC | -84.7% (active)
36 | O=C(O)CC1Cc2ccccc2C1C(=O)O (stereo not given) | 96.5%
37 | CCC1(CC)C(OC)NC(Br)=C(C#N)C1(C#N)C(N)=O (stereo not given) | 118%
38 | N#Cc1c2ncccc2c2nnc3cc(Cl)c(Cl)cc3n12 | 67.7%
39 | COc1cc2c(c3c1c(=O)c1cccc(F)c1n3C)C=CC(C)(C)O2 | 95.2%
40 | O=c1c(N=Nc2nccs2)c(-c2ccccc2)[nH]n1-c1nc(-c2ccccc2)cs1 | 45.6%
